Assay results taken from ChEMBL document CHEMBL1157539, “Thousands of chemical starting points for antimalarial lead identification” (Nature, 2010).

Experiments:
Assay type in all cases: functional
[1] = test system: Plasmodium falciparum; assay: GSK_TCMDC: Inhibition of Plasmodium falciparum 3D7 in whole red blood cells, using parasite LDH activity as an index of growth. Test compounds present at 2uM
[2] = test system: Plasmodium falciparum; assay: GSK_TCMDC: Inhibition of Plasmodium falciparum Dd2 in whole red blood cells, using parasite LDH activity as an index of growth. Test compounds present at 2uM
[3] = test system: HepG2; assay: GSK_TCMDC: Percent inhibition of human HepG2 cell line. Test compounds present at 10uM.

SMILES | Inhibition [1] | Inhibition [2] | Inhibition [3]
CN1CCN(c2ccnc3ccc(NC(=O)Nc4ccc5ccccc5c4)cc23)CC1.Cl | 100% | 99% | 2%
Cc1cc(=O)[nH]c(-n2nc(C)cc2NC(=O)C(c2ccccc2)c2ccccc2)n1 | 96% | 77% | 31%
CC1(C)CN(CCC2CCC(NC(=O)/C=C/c3ccccc3F)CC2)Cc2ccc(C#N)cc21.Cl (configuration not stated) | 89% | 82% | 0%
O=C(Nc1ccc(C(=O)N2CCN(CCN3CCN(c4cccc(C(F)(F)F)c4)CC3)CC2)cc1)c1ccc(OC(F)(F)F)cc1 | 95% | 25% | 38%
CCOC(=O)NCCSC(C)(C)[C@H](NC(=O)[C@H](Cc1cc2ccccc2s1)[C@H](CC)N(O)C=O)C(=O)Nc1nccs1 | 98% | 98% | 11%
CC1CCC(NCc2ccc3c(CNC4CCC(C)CC4)c(O)ccc3c2O)CC1.Cl (configuration not stated) | 100% | 99% | 4%
CCOc1ccc(Br)cc1/C=C/C(=O)Nc1ccc2c(c1)CN(C)CCC2.O=C(O)C(F)(F)F | 97% | 37% | 18%
CCCCCN1CCCC1CNS(=O)(=O)c1cccc(C(=O)Nc2cccc(C#N)c2)c1.O=C(O)C(F)(F)F (configuration not stated) | 90% | 7% | 19%
CCOC(=O)N1CCN(CCCCNc2c3ccc(Cl)cc3nc3ccc(OC)cc23)CC1.Cl | 100% | 98% | 25%
Cc1cccc(CC(=N)NCCCCCCNC(=N)Cc2cccc(C)c2)c1.Cl | 97% | 97% | 12%
O=C(O)C(F)(F)F.O=[N+]([O-])c1cccc(CNC2CCN(Cc3ccc(Cl)c(Cl)c3)CC2)c1 | 100% | 71% | 5%
COc1cc2ncnc(Nc3ccc(OCc4ccccc4)c(I)c3)c2cc1OC.Cl | 98% | 62% | 11%
N#Cc1ccc(N2CCN(Cc3ccc(-c4cccc(-c5nc6ccccc6[nH]5)c4)cc3)CC2)nc1.O=C(O)C(F)(F)F | 95% | 29% | 33%
C[C@H](Cc1ccc(C[C@@H](C)NC[C@H](O)c2cccc(Cl)c2)cc1)NC[C@H](O)COc1ccccc1.Cl | 96% | 60% | 99%
Cc1cccc2nc(-c3ccc(-c4ccc(CN5CCC(CO)CC5)cc4)s3)[nH]c12.O=C(O)C(F)(F)F | 100% | 82% | 15%
CCCCC([C@@H](Cc1ccc2ccccc2c1)C(=O)N[C@H](C(=O)NC)C(C)(C)C)N(O)C=O (some centres not stated) | 100% | 97% | 0%
CN1CCCC(CN2CCN(Cc3cccc(-c4ccc(-c5nc6cc(C(F)(F)F)ccc6[nH]5)cc4)c3)CC2)C1.O=C(O)C(F)(F)F (configuration not stated) | 99% | 96% | 100%
Cl.N#Cc1cccc(-c2cccc(C(=O)NC3CCC(CCN4CCc5ccc(C#N)cc5CC4)CC3)c2)c1 (configuration not stated) | 99% | 57% | 31%
O=C(Nc1ccc(Cl)cc1)c1ccc(CN2CCCN(Cc3cccc(O)c3)CC2)cc1.O=C(O)C(F)(F)F | 100% | 69% | 52%
CCOc1cc(CNCCCCCCNCc2cc(OCC)c(OCC)c3ccccc23)c2ccccc2c1OCC.CS(=O)(=O)O | 100% | 99% | 100%

SMILES | Inhibition [1] | Inhibition [2] | Inhibition [3]
CC(C)NCc1ccc(-c2ccc(CN3CCCC(c4ccccc4)C3)cc2)c(C(=O)NC2Cc3ccccc3C2)c1.O=C(O)C(F)(F)F (configuration not stated) | 96% | 64% | 41%
COc1ccc(-c2cccc(NC(=O)c3cccc(C#N)c3)c2)cc1CN1CCN(C)CC1.O=C(O)C(F)(F)F | 91% | 16% | 25%
OC(CNc1ccnc(Nc2cccc(Cl)c2)n1)c1ccccc1C(F)(F)F (configuration not stated) | 95% | 36% | 40%
O=C(Nc1ccc(OC2CCN(Cc3ccsc3)C2)c(Cl)c1)c1ccco1.O=C(O)C(F)(F)F (configuration not stated) | 93% | 96% | 0%
COc1ccc(C(=O)Nc2cc(Br)c3c(c2)CNCC3)cc1Br.Cl | 97% | 8% | 25%
CCN(CCO)CCc1cccc(Nc2nccc(-c3c(-c4ccc(NC(=O)C(C)(C)C)cc4)nn4ccccc34)n2)c1.Cl | 100% | 96% | 62%
COc1ccccc1C1CCN(C2CCC(NC(=O)/C=C/c3ccc(F)c(F)c3)CC2)CC1 (configuration not stated) | 94% | 9% | 49%
C/C(=C\C(=O)NC1CC1)c1ccccc1OCc1ccccc1 | 90% | 1% | 3%
O=C(Nc1cccc(-c2cccc(-c3nc4ccccc4[nH]3)c2)c1)Nc1ccc(F)c(F)c1F | 98% | 95% | 78%
Cc1cccc2nc(-c3ccc(-c4cccc(CNCCCNS(C)(=O)=O)c4)cc3)[nH]c12.O=C(O)C(F)(F)F | 99% | 5% | 5%
Cc1nc(C)c(CC(=O)Nc2cccc(-c3cccc(-c4nc5cc(C(F)(F)F)ccc5[nH]4)c3)c2)s1 | 95% | 30% | 49%
CN1CCCCC1CCc1cc(C(=O)Nc2ccc(-c3ccc(O)cc3)cc2)ccc1O (configuration not stated) | 91% | 11% | 6%
O=C(C=Cc1ccc(Cl)c(Cl)c1)NCCCCCN1CCC(CCNC(=O)C(c2ccccc2)c2ccccc2)CC1 | 90% | 43% | 61%
COc1cccc(CNC(=O)NC2CCN(c3ccnc(Nc4ccc(F)cc4)n3)C2)c1 (configuration not stated) | 94% | 64% | 20%
COc1ccc(C2CCN(CCCCNC(=O)c3ccc(NC(=O)c4ccc(Cl)cc4)cc3)C2)c(OC)c1 (configuration not stated) | 84% | 0% | 18%
O=C(O)C(F)(F)F.O=c1ccc2ccc(F)c3c2n1CC3CN1CCC(NCc2cccc(-c3ccccc3F)c2)CC1 (configuration not stated) | 100% | 6% | 29%
CC(O)C1CCCCN1C(=O)c1cccc(-c2ccc(-c3nc4cc(C(F)(F)F)ccc4[nH]3)cc2)c1 (configuration not stated) | 100% | 100% | 33%
O=C(/C=C/c1ccc(Cl)cc1Cl)NCCCCCN1CCC(c2c[nH]c3ccccc23)CC1 | 99% | 9% | 95%
COc1ccc(NS(=O)(=O)c2cccc(C(=O)Nc3ccc(C(F)(F)F)cc3)c2)cc1N1CCN(CC(C)C)CC1.O=C(O)C(F)(F)F | 94% | 4% | 5%
